PubChem BioAssay (NCI)
This is part of a sample that, as a whole, favours compounds with a hit. Of some 83,000 tested, about 20% had one in any assay.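 Interpretation: 100, growth as untreated; towards 0, rising growth inhibition; 0, no net growth; 0 to -100, cell death. Compounds scoring below 10 were considered active.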 Unmarked numbers belong to inactive results. Active and inactive are the calls of the source.

Experiments:
Assay in all cases: NCI-60 one-dose screen, 48 h (100 = growth as untreated, 0 = no growth, -100 = all killed)
Details in all cases: 10 µM unless noted
[1] = tested on: NCI-H23 lung
[2] = tested on: NCI-H226 lung
[3] = tested on: HOP-62 NSCLC
[4] = tested on: NCI-H460 lung
[5] = tested on: HOP-92 NSCLC
[6] = tested on: NCI-H522 lung
[7] = tested on: A549/ATCC NSCLC
[8] = tested on: 786-0 renal
[9] = tested on: COLO 205 colon
[10] = tested on: DU-145 prostate
[11] = tested on: K-562 leukemia
[12] = tested on: MALME-3M melanoma
[13] = tested on: MDA-MB-231 breast
[14] = tested on: RXF 393 renal
[15] = tested on: SF-268 CNS
[16] = tested on: SF-295 CNS
[17] = tested on: SF-539 CNS
[18] = tested on: UACC-257 melanoma
[19] = tested on: M14 melanoma
[20] = tested on: NCI-H322M lung

Row | Structure (SMILES) | growth [1] | growth [2] | growth [3] | growth [4] | growth [5] | growth [6] | growth [7] | growth [8] | growth [9] | growth [10] | growth [11] | growth [12] | growth [13] | growth [14] | growth [15] | growth [16] | growth [17] | growth [18] | growth [19] | growth [20]
1 | COc1ccc(C(=O)/C=C/c2ccc(OCc3ccccc3)c(OC)c2)cc1OC | 27.1% | 79.1% | 35.3% | 5.57% (active) | 38.3% | 11.3% | 14.4% | 35.9% | 51.5% | 7.25% (active) | 10.5% | 71.5% | 13% | 24.2% | 32.6% | 25.8% | -37.9% (active) | 58.9% | 62.3% | –
2 | O=C1CCCc2cc(OCC(=O)N3CCCCC3)ccc2N1 | 105% | 101% | 105% | 115% | – | 108% | 113% | 116% | 117% | 122% | 106% | 102% | 105% | 110% | 108% | 99% | 101% | 111% | 116% | –
3 | O=C(/C=C/c1ccc(-c2ccccc2)cc1)c1nc2ccccc2n1Cc1ccc(F)cc1 | 47.5% | -13.9% (active) | 36.1% | 36.5% | 35.4% | 64.1% | 61.9% | 30.7% | 48.9% | 54.4% | 21.7% | 0% (active) | – | 13.6% | 62.4% | 40.4% | -15.9% (active) | 49.5% | 39.6% | –
4 | O=C(/C=C/Nc1ccc2oc(=O)ccc2c1)c1cc2cc(Br)ccc2oc1=O | 98.8% | 101% | – | 114% | – | 101% | 101% | 103% | 131% | 122% | 110% | 95.2% | 94.1% | 121% | 107% | 102% | 97.4% | 91.2% | 99.4% | 104%
5 | COc1ccc(-c2ccc(SCC(=O)Nc3ccc(S(N)(=O)=O)cc3Br)nn2)cc1 | 77.4% | 52.9% | – | 70.2% | – | 37.2% | 64.4% | 33.8% | 115% | 72% | 101% | 89.4% | 85.1% | 89.2% | 17.9% | 60.2% | 42.9% | 87.9% | 101% | 84.5%
6 | O=C(c1ccc(OCCN2CCOCC2)cc1)C1[C@H](c2ccc(Cl)cc2)[C@@H](c2ccccc2)NC12C(=O)Nc1ccc(Cl)cc12 (stereo partly specified) | 37.9% | 48.3% | 67.7% | 10.1% | -11.8% (active) | 16.3% | 22.9% | 16.6% | -20.1% (active) | 45.8% | 4.95% (active) | 69.3% | 28.7% | 2.65% (active) | 43.8% | 27.4% | 41.5% | 45.4% | 23.2% | –
7 | N=C1N=C(SCc2nc3ccccc3[nH]2)NC(=O)/C1=C/c1ccc(Cl)cc1 | 98.8% | 95.1% | – | 102% | – | 92.7% | 109% | 118% | 110% | 110% | 110% | 96.4% | 92.8% | 113% | 112% | 103% | 102% | 106% | 108% | 103%
8 | C/C(=N\Nc1ccc(S(N)(=O)=O)cc1)c1ccc(N=Nc2c(Nc3ccccc3)[nH][nH]c2=O)cc1 | 0.196% (active) | 42.5% | -17.8% (active) | 8.87% (active) | -7.76% (active) | -28.8% (active) | 75% | -45.3% (active) | -10.5% (active) | 13.8% | – | -65.9% (active) | -31.3% (active) | -24.1% (active) | 9.33% (active) | 5.12% (active) | -77.4% (active) | 5.63% (active) | -62.5% (active) | –
